Screening results deposited in PubChem BioAssay by National Center for Advancing Translational Sciences (NCATS).
The list is not random: actives were taken first. Their share in the collection is about 21%.
Shiga toxin inh – A qHTS for Small Molecule Inhibitors of Shiga Toxin; Vero cells, Shiga toxin protein synthesis inhibition reporter; inhibition, % at 38.7 µM; 290,000 tested, 9.2% active; in the data active = inhibition mostly above about 28%, no sharp cut-off; inactive = mostly below about 43%; note: 0% is about no effect
NS1 function inh – qHTS Assay for Inhibitors of Influenza NS1 Protein Function. Potency, µM (top dose mostly 46.1 µM), inactives show at the top dose activity, positive = more growth. 270,000 tested, 0.4% active. AID 2326, 2010; calls by dose curve; note: potency is the fitted concentration of half-maximal effect; actives are rising curves; nearly all actives have a fitted effect of over 50% in size
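OD600 was taken as the measure of yeast growth restored by compound in an NS1-expressing S. cerevisiae strain. Cells had been washed out of glucose medium and diluted 1:100 into galactose -URA medium, pH 6.0.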
Cycloheximide cs – Cycloheximide Counterscreen for Small Molecule Inhibitors of Shiga Toxin. AID 2314, 2010. max response, %. 300,000 tested, 12% active. cell reporter, cycloheximide protein synthesis inhibition counterscreen; in the data active = max response mostly above about 13%, no sharp cut-off; inactive = mostly below about 14%; note: read at 38.3 µM for the half of the compounds with a filed dose; 0% is about no effect
Sm TGR inh – qHTS Assay for the Inhibitors of Schistosoma Mansoni Peroxiredoxins; AID 485364, 2010; Schistosoma mansoni thioredoxin glutathione reductase (TGR), Q962Y6; Potency, µM (series often up to 114 µM), for the others: at the top dose activity change, negative = inhibition, hits mostly inhibitors; purified TGR, DTNB reduction, TNB absorbance 405 nm; 360,000 tested, 3% active; note: potency is the fitted concentration of half-maximal effect; % is set by controls: 0 for no effect and ±100 for the full control effect; nearly all actives have a fitted effect of over 60% in size
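TGR 20 nM + NADPH 100 uM (dispensed conc.), cpd preinc 15 min RT; start with NADPH (500 uM addition) then DTNB (15 mM addition). Kinetic TNB absorbance, 405 nm filter. Four-parameter Hill fit across titration.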
Pf growth 48h – Primary qHTS for delayed death inhibitors of the malarial parasite plastid, 48 hour incubation | P. falciparum luciferase growth in erythrocytes, 48 h | Potency, µM (doses to about 28.7 µM), for the others: at the highest dose activity change, negative = inhibition, actives largely listed as inhibitors | 310,000 tested, 5.9% active | AID 504832, 2011; note: potency is the fitted concentration of half-maximal effect; % is set by controls: 0 for no effect and ±100 for the full control effect
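Growth was read as firefly luciferase luminescence after a 48 h, 37 C, 5% CO2 exposure of compounds to reporter-bearing P. falciparum cultures (0.1% parasitemia, 2% hematocrit final) in Albumax-supplemented RPMI 1640.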
Pf growth 96h – Primary qHTS for delayed death inhibitors of the malarial parasite plastid, 96 hour incubation | AID 504834, 2011 | P. falciparum luciferase reporter growth, 96 h | Potency, µM (highest dose often 28.7 µM), without a hit: at the highest dose activity change, negative = inhibition, most hits filed as inhibitors | 320,000 tested, 6.9% active; note: potency is the fitted concentration of half-maximal effect; % is set by controls: 0 for no effect and ±100 for the full control effect
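96 h incubation, 37 C, 5% CO2, of luciferase-reporter P. falciparum-infected RBCs (2% hematocrit, 0.05% parasitemia final) with test compounds; endpoint luminescence.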
Starred values were filed as active, the others as inactive; ? = inconclusive; nt = no result shown; [ ] = another dose, or the depositor's remark. Unless noted, calls come from the whole dose curve; as a rule, active = well fitted curve in the direction sought with a large enough effect; inconclusive = small, poorly fitted or top-dose-only effect, or another doubt; inactive = no such curve, though single readings can be large; an effect the other way counts as inactive or inconclusive.

SMILES	Shiga toxin inh	NS1 function inh	Cycloheximide cs	Sm TGR inh	Pf growth 48h	Pf growth 96h
Brc1ccc(-c2nc(N/N=C/c3cccnc3)c3ccccc3n2)cc1	103*	18%	32*	-2%	nt	?
O=[N+]([O-])c1ccc(NC2CCN(Cc3ccccc3)CC2)c2ccncc12	17	-4%	-7	0%	1.7µM*	?
CN(C)C1=NCCN1CCC1CCCCC1	nt	nt	nt	-8%	?	46%
CC(C)c1ccc(NS(=O)(=O)c2ccc3[nH]cc(C(=O)NCC4CCCO4)c(=O)c3c2)cc1 (stereo unspecified)	nt	nt	nt	6%	nt	nt
CN(C)C=Nc1ccccc1C1C=NNC1=O (stereo unspecified)	52*	0%	23*	-16%	0%	-25%
O=C1CN(C(=O)COc2ccc(Cl)cc2Cl)c2ccccc2N1	19	3%	13	1%	?	40%
Cc1ccc(N2C=Nc3ccc(C)c4nc(C)cc2c34)cc1	8	4%	4	-11%	9.3µM*	64%
CCOC(=O)c1c(NC(=O)Cc2coc3cc(C)cc(C)c23)sc2c1CCC2	nt	nt	nt	4%	nt	nt
CCCc1nc2ccccc2n1CCc1ccccc1	32	-18%	-4	-11%	3.3µM*	3.7µM*
COc1ccc(CNC(=O)CCn2cccn2)cc1	nt	nt	nt	8%	nt	nt
O=C(COc1ccccc1)NS(=O)(=O)c1ccccc1	-15	0%	0	-8%	41%	-26%
COc1cc(C2C(C#N)=C(N)N(N(C)C)C3=C2C(=O)CC(C)(C)C3)ccc1O (stereo unspecified)	4	-1%	-1	-15%	-16%	84%
O=[N+]([O-])c1cc(-c2nc(-c3ccncc3)no2)ccc1NCc1ccccc1	nt	nt	nt	5%	nt	nt
CCOC(=O)CCC(=O)NCc1ccc2c(c1)cc(C)n2C	-26	-8%	1	0%	?	35%
Cc1ccc(OCC(=O)Nc2nonc2-c2ccc(Br)cc2)cc1C	nt	nt	nt	-1%	nt	nt
O=C(Nc1ccc2oc(-c3ccncc3)nc2c1)c1ccc([N+](=O)[O-])o1	53*	-40%	32*	-13%	6.6µM*	?
O=C(NC(NC(=S)Nc1ccccc1C(=O)O)C(Cl)(Cl)Cl)c1cccc([N+](=O)[O-])c1 (stereo unspecified)	-12	?	10	11%	69%	2%
COc1ccc(-c2cc(C)no2)cc1S(=O)(=O)NCc1ccco1	nt	nt	nt	32µM*	nt	nt
Cc1ccc(NC(=O)CSc2nnc3ccc4ccccc4n23)cc1	nt	nt	nt	-4%	nt	nt
CC(C)Cc1nn2c(=O)cc(COC(=O)c3cccc(NS(C)(=O)=O)c3)nc2s1	nt	nt	nt	20%	nt	nt
FC(F)(F)c1cc(-c2ccco2)nc(NCc2ccccc2)n1	46	7%	3	18µM*	?	?
COc1ccc(CN(C)CC(=O)Nc2ccccc2-c2ccccc2)c(OC)c1	-2	nt	11	3%	10µM*	?
O=c1c2ccccc2nc(SCC2CCCCO2)n1-c1ccccc1 (stereo unspecified)	17	-6%	1	0%	1%	16%
O=C(c1cc2cc(Br)ccc2oc1=O)N1CCCC1	1	3%	-2	-1%	nt	25%
O=c1[nH]c(=O)n(Cc2ccco2)c(O)c1C=NCc1ccc2c(c1)OCO2	2	9%	4	-8%	-4%	?
SMILES	Shiga toxin inh	NS1 function inh	Cycloheximide cs	Sm TGR inh	Pf growth 48h	Pf growth 96h
CCCc1nccn1S(=O)(=O)c1cc(OC)ccc1OC	-15	-1%	-1	0%	5%	nt
COc1cccc(CN2CC(C(=O)NCC3CCOCC3)CCC2=O)c1 (stereo unspecified)	3	5%	1	8%	11%	?
COc1ccc(OC)c(NC(=O)C2CCN(c3ncccn3)CC2)c1	-12	-8%	-2	-5%	-21%	127%
Cc1ncc(CO)c(/C=N/Nc2ccc(C(F)(F)F)cn2)c1O	-4	3%	-4	4%	?	2.3µM*
O=c1[nH]c(=O)n(Cc2ccco2)c2c1C(C(F)(F)F)(C(F)(F)F)N=C(CCc1ccccc1)N2	-16	4%	-2	-18%	?	2.3µM*
O=C(NCc1n[nH]c(=O)c2ccccc12)C1CC(=O)N(c2ccc(Cl)cc2)C1 (stereo unspecified)	nt	nt	nt	-13%	4%	52%
CC(C)N(C)S(=O)(=O)c1ccc(NC(=O)C2=COCCO2)cc1	nt	nt	nt	3%	90%	69%
CCN(CC)c1ccc(/C=C(/C#N)c2nc3ccc(C)cc3[nH]2)c(OC(C)C)c1	22	18%	15*	-1%	?	10µM*
COc1ccc(N2C(=O)CC(N3CCN(c4nc5ccccc5s4)CC3)C2=O)cc1 (stereo unspecified)	-4	-20%	-1	20µM*	-23%	4.7µM*
CCOC(=O)c1nsnc1NCCSC(=N)N	-5	14%	-1	1%	3%	-3%
Cn1c(=O)n(CCc2ccccc2)c(=O)c2c1nc1n2CCN1Cc1ccco1	55	-73%	24	-22%	8.3µM*	5.2µM*
COc1cc2c(cc1OC)C(C(=O)N(C)Cc1ccccc1)C(c1cccnc1)N(C)C2=O (stereo unspecified)	17	nt	-3	-1%	8%	3.7µM*
C[C@@H]1CCC(=O)N(CC[C@H](Sc2ccccc2)c2ccccc2)CC1	14	-73%	10*	-18%	?	?
CCSc1ncc(Cl)c(C(=O)Nc2ccc(S(=O)(=O)Nc3ncccn3)cc2)n1	-2	3%	-2	-10%	-15%	?
COc1cccc(/C=C/c2ccc3cccc(O)c3n2)c1	121*	-1%	47*	3%	52%	24%
CCc1ccc(NC(=O)CSc2nc(=O)n(Cc3ccco3)c3c2CCC3)cc1	nt	nt	nt	45µM*	nt	nt
O=C1CC(N2CCN(S(=O)(=O)c3ccccc3)CC2)C(=O)N1c1ccccc1 (stereo unspecified)	16	1%	-1	50µM*	20%	60%
Cc1ccc(C(=O)N/C(=C/c2ccco2)C(=O)N2CCOCC2)cc1	-10	-9%	-4	-12%	30%	16%
CC1CCCCN1CCNC(=O)c1ccc2c(c1)N(Cc1ccccc1F)C(=O)c1ccccc1S2=O (stereo unspecified)	-11	-22%	-5	5%	?	5.9µM*
O=C(Cc1ccccc1[N+](=O)[O-])NCc1ccc(Cl)cc1	22	-11%	33*	4%	47%	-21%
O=C(Nc1ccc2c(c1)OCO2)C1Cc2ccccc2CN1S(=O)(=O)c1cccs1 (stereo unspecified)	26	-5%	18*	-6%	45%	5%
CC(O)c1nc2ccccc2n1CCCCOc1ccccc1 (stereo unspecified)	27	-9%	-2	6%	7%	?
COc1ccc2c(c1)c1c(c(=O)n(Cc3ccccc3)c(=O)n1CC(=O)NCc1ccccc1Cl)n2C	nt	nt	nt	-2%	nt	nt
CNC(=S)N/N=C/c1cc(C)n(-c2ccc(Cl)c(Cl)c2)c1C	52	-7%	22*	0%	15µM*	9.3µM*
CC(C)CC(=O)Nc1ccc2c(c1)OCO2	30	1%	19	nt	25%	58%
CN(C)c1ccc(/C=C2\CCCc3c2nc2ccccc2c3C(=O)O)cc1	118*	-4%	45*	-12%	106%	42%
